# In PubChem BioAssay (Tox21):
# Where “and” joins values, the source holds several entries; their conditions need not be identical. Identical values can stand only once. Records with an inconclusive call do not appear. Entries that show only a call come without a potency. Calls of active or inactive are those of the source. The call rests on the fitted dose curve; in most records, active means well fitted cell-killing curve with a large enough effect in the repeat runs; inconclusive means weak or mixed curves, or effect the other way; inactive means flat fitted curve, though single readings scatter.
# Experiment: Caspase-3/7 induction in HepG2 cells by small molecules, qHTS cell viability counter screen (AID 1346981); further: nearly all actives have a fitted effect of over 30% in size
# Conditions: CellTiter-Fluor fluorescence, 17 h; series mostly up to 92.4 µM
# Excerpt: U.S. Tox21 Program National Center for Advancing Translational Sciences [NCATS] NIH Chemical Genomics Center [NCGC] U.S. Environmental Protection Agency [EPA] National Institutes of Environmental Health Sciences [NIEHS] National Toxicology Program [NTP] U.S. Food and Drug Administration [FDA] Tox21 Assay Overview: Apoptosis is a process of programmed cell death and plays a central role in the development of multicellular organisms. It is a highly regulated process and induces cell death by activating caspases, which are the members of cysteine aspartic acid-specific protease (caspase) family. Caspases involved in apoptosis are classified by their mechanism of action as initiator caspases (caspase-2, -8, -9 and -10) and executioner caspases (caspase-3, -6, and -7). Inhibition of apoptosis results in number of cancers, autoimmune diseases, inflammatory diseases and viral infection. To identify small molecule compounds that induce apoptosis, a homogeneous, luminescent Caspase-Glo 3/7 assay was used. Wild type HepG2 cells were used to screen Tox21 libraries for identifying caspase-3/7 activity inducers. Also cytotoxicity of the compounds was tested in parallel by measuring the cell viability using CellTiter-Fluor assay system in the same wells.
# Tox21 Assay Protocol Summary: HepG2 cells were dispensed at 2,000 per well in 5uL of culture medium into white solid bottom 1536-well plates (Corning Life Sciences, Corning, NY) using a Multidrop Combi (Thermo Scientific, Waltham, MA) dispenser. The assay plates were incubated at 37 C and 5% CO2 for 5hr, and then 23nL of compounds dissolved in DMSO and positive control were transferred using a Pintool station ([…], San Diego, CA). The assay plates were incubated at 37C and 5% CO2 for 17hr. For cytotoxicity read, after 16hr incubation at 37C, 1uL CellTiter-Fluor reagent (Promega Corporation, Madison, WI) was added to each well of the assay plates using Flying Reagent Dispenser (FRD, Aurora Discovery, San Diego, CA). After 1hr incubation at 37C and 5% CO2, the fluorescence signal was quantified using a ViewLux plate reader (PerkinElmer, Shelton, CT).
# Potency means the concentration at half of the fitted maximal effect.
row,Compound,Potency
1,CN(C)[C@@H]1C(=O)C(C(N)=O)=C(O)[C@@]2(O)C(=O)C3=C(O)c4c(O)ccc(Cl)c4[C@@H](O)[C@H]3C[C@@H]12,inactive
2,O=c1cc(-c2ccc(O)cc2)oc2cc(O)cc(O)c12,27.7 µM (active) and 61.1 µM (active)
3,Cn1cc(C(=O)[C@@H]2CCc3nc[nH]c3C2)c2ccccc21,inactive
4,C/C=C(\C)C(=O)OCc1ccccc1,inactive
5,Oc1cccc(-c2c3nc(c(-c4cccc(O)c4)c4ccc([nH]4)c(-c4cccc(O)c4)c4nc(c(-c5cccc(O)c5)c5ccc2[nH]5)CC4)C=C3)c1,13.3 µM (active)
6,C1CCCC1,inactive
7,O=c1cccccc1O,inactive
8,C=C(C)C(=O)OCC[N+](C)(C)C,inactive
9,CCCCCOC(=O)CCCC,inactive
10,CCN(C(=O)N(CC)c1ccccc1)c1ccccc1,inactive
11,CCCCCCOC(=O)c1ccc(O)cc1,inactive
12,COC(=O)C1=C(C)NC(C)=C(C(=O)OCC(C)C)C1c1ccccc1[N+](=O)[O-] (stereo not given),54.5 µM (active)
13,O=C1CCCc2c1cc1ccc3cccc4ccc2c1c34,inactive
14,CC(C)=CCOc1ccc(/C=C/C(=O)c2ccc(OCC=C(C)C)cc2OCC(=O)O)cc1,inactive
15,CC1=C(C(=O)OC(C)C)C(c2cccc([N+](=O)[O-])c2)C(C(=O)OC2CN(C(c3ccccc3)c3ccccc3)C2)=C(N)N1 (stereo not given),33.5 µM (active)
16,CCC(C)(C)C1CCCCC1OC(C)=O (stereo not given),inactive
17,CC(C)(C)C(=O)OCOC(=O)C1N2C(=O)CC2S(=O)(=O)C1(C)C (stereo not given),inactive
18,CC(C)(C)CC(C)(C)c1ccc(O)c(Cc2ccc(Cl)cc2Cl)c1,29.8 µM (active)
19,Clc1ccc2cc3ccccc3cc2c1,inactive
20,O=S1(=O)CC(Cl)(Cl)C(Cl)(Cl)C1,17.2 µM (active)

row,Compound,Potency
1,Cc1ccc(-n2nc(C(C)(C)C)cc2NC(=O)Nc2ccc(OCCN3CCOCC3)c3ccccc23)cc1,inactive
2,CCCCC(CC)CN=C(N)NC(N)=NCCCCCCN=C(N)NC(N)=NCC(CC)CCCC (stereo not given),26.6 µM (active)
3,O=C(Oc1ccccc1)c1ccccc1C(=O)Oc1ccccc1,inactive
4,CCCCCCCCCCn1cc[n+](CCCCCCCCCC)c1C,68.7 µM (active)
5,COc1cccc(N)c1,inactive
6,CC1=C(/C=C/C(C)=C/C=C/C(C)=C/C=O)C(C)(C)CCC1,60.8 µM (active)
7,Cc1cc(N)c(S(=O)(=O)O)cc1Cl,inactive
8,CN(C)c1ccc(C2(c3ccc(N(C)C)cc3)OC(=O)c3cc(N(C)C)ccc32)cc1,inactive
9,CCCCCCCCCCCC[N+](C)(C)CCCCCCCCCCCC,27.3 µM (active)
10,CCCCN1CCCC[C@H]1C(=O)Nc1c(C)cccc1C,inactive
11,CCCCCCCCCOC(=O)c1ccc(O)cc1,60.3 µM (active)
12,N#CC1(c2ccc(F)cc2)CCC(=O)CC1,inactive
13,O=C(OC[C@H]1O[C@@H](OC(=O)c2cc(O)c(O)c(OC(=O)c3cc(O)c(O)c(O)c3)c2)[C@H](OC(=O)c2cc(O)c(O)c(OC(=O)c3cc(O)c(O)c(O)c3)c2)[C@@H](OC(=O)c2cc(O)c(O)c(OC(=O)c3cc(O)c(O)c(O)c3)c2)[C@@H]1OC(=O)c1cc(O)c(O)c(OC(=O)c2cc(O)c(O)c(O)c2)c1)c1cc(O)c(O)c(OC(=O)c2cc(O)c(O)c(O)c2)c1,18.5 µM (active)
14,CN1CCN(CCC(=O)N2c3ccccc3Sc3ccc(C(F)(F)F)cc32)CC1,29.8 µM (active)
15,Cc1cc(O)c2ccccc2c1O,33.5 µM (active)
16,O=C(NOCC1CC1)c1ccc(F)c(F)c1Nc1ccc(I)cc1Cl,26.6 µM (active)
17,O=[N+]([O-])c1cc([N+](=O)[O-])c2ccc(S(=O)(=O)O)cc2c1O,24.2 µM (active)
18,CSc1cnc(C)cn1,inactive
19,O=c1[nH]sc2cc(Cl)ccc12,inactive
20,CCOC(=O)O[C@]1(C(=O)OCCl)CC[C@H]2[C@@H]3CCC4=CC(=O)C=C[C@]4(C)[C@H]3[C@@H](O)C[C@@]21C,inactive
